Experimental data published in PubChem BioAssay AID720551 (National Center for Advancing Translational Sciences (NCATS), 2013).
The campaign covered roughly 340,000 compounds. About 1,300 (0.38%) were called active.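 Rule for the calls: active = maximum activity change below -70%; inconclusive = maximum activity change between -70% and -50%; inactive = maximum activity change above -50%.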 The entries come from a sample that favours actives as a whole.

target: Voltage-gated inwardly rectifying potassium channel KCNH2 (Homo sapiens) (UniProt Q12809); assay: qHTS for Inhibitors of KCHN2 3.1: Wildtype qHTS; details: U2OS, BacMam KCNH2, thallium flux FluxOr; at 1.84 µM; hits give low values
Sequence (Q12809 whole entry, looked up): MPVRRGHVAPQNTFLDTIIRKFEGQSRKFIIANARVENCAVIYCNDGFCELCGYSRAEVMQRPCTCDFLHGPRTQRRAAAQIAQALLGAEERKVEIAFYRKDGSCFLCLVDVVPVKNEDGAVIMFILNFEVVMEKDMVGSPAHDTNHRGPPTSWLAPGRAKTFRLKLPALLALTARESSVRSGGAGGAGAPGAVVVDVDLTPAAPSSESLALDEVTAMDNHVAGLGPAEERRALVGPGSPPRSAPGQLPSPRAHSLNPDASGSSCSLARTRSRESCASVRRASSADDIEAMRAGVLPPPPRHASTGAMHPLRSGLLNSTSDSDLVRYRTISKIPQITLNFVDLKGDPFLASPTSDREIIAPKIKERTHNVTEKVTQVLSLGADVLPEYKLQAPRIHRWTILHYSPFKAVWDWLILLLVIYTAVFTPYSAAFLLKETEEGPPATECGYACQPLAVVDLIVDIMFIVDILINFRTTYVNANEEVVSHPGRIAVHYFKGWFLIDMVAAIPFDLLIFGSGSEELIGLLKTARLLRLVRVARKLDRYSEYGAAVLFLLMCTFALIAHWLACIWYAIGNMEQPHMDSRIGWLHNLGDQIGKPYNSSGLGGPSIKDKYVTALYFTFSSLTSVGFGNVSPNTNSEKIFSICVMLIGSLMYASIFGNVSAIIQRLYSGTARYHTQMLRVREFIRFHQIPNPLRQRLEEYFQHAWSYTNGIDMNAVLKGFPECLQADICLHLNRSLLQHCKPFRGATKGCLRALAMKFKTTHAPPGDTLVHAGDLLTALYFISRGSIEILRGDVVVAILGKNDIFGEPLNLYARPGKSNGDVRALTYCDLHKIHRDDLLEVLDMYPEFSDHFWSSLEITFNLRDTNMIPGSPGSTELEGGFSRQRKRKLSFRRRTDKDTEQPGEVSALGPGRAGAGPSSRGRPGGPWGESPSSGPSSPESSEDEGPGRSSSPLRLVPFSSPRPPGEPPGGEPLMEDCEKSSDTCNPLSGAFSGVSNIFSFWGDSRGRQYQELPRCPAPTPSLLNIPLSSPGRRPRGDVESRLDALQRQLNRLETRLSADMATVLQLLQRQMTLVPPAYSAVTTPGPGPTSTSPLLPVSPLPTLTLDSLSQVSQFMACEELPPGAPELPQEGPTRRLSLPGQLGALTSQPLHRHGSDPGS
Procedure, shortened: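 U2OS cells were transduced with wild-type KCNH2 virus (2.03 x 10^8 / mL) for 4 h at room temperature, then cultured overnight at 37 C. Thallium flux was read with FluxOr dye. Rate constants were normalized to DMSO controls.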
% is set by controls: 0 for no effect and ±100 for the full control effect.

Row | Compound | activity change
1 | Cc1ccc(S(=O)(=O)N(C)C)cc1NC(=O)COC(=O)/C=C/c1cccs1 | -3.39% (inactive)
2 | CCOc1ccc(S(=O)(=O)NCCC(=O)NNC(=O)c2ccc(F)cc2)cc1 | -9.08% (inactive)
3 | O=C(OCc1ccccc1)N1CCC2CC1c1cc(N3CCN(S(=O)(=O)c4cc(Cl)cc(Cl)c4)CC3)ccc12 (configuration not stated) | 3.43% (inactive)
4 | CCOc1ccc(NC(=O)N2CCN(CC)CC2)cc1 | 0.628% (inactive)
5 | CO/N=C/c1ccc(N2CCN(C(=O)c3cccc(Cl)c3)CC2)c([N+](=O)[O-])c1 | -11.9% (inactive)
6 | C[C@@H]1CN([C@@H](C)CO)C(=O)CCCn2nncc2CO[C@H]1CN(C)C(=O)Nc1ccc(C(F)(F)F)cc1 | -21.9% (inactive)
7 | COc1ccccc1C(=O)NC(=S)Nc1ccc(N2CCOCC2)cc1 | -8.97% (inactive)
8 | COc1ccc(C(=O)NC2CC2)cc1OC1CCN(Cc2cnn(C)c2)CC1 | -9.12% (inactive)
9 | O=Nc1c(O)cc(O)c2ccccc12 | -0.133% (inactive)
10 | COC(=O)Cn1nc(-c2ccccc2)c2cc(Cl)ccc21 | -4.79% (inactive)
11 | Cc1noc(C)c1COc1cccc(C(=O)Nc2cccnc2)c1 | 7.71% (inactive)
12 | C[C@H]1CN(c2ccc(Br)cc2)C(=O)[C@@H]1CC(=O)Nc1ccc(Br)cc1 | 1.02% (inactive)
13 | COc1ccc(CN2CCN(Cc3ccc(OC)c(OC)c3OC)CC2)cc1 | 38.9% (inactive)
14 | CN(C)CCNC(=O)/C(=C/c1cccc([N+](=O)[O-])c1)NC(=O)c1ccccc1 | -79.1% (active)
15 | Cc1ccccc1C#CC1=CC(=O)CC(C)(C)C1 | 11% (inactive)
16 | CCCC[C@@H]1CN=C(N)N1CCc1cccc(F)c1 | -2.35% (inactive)
17 | C[C@@H]1CN([C@H](C)CO)C(=O)c2cc(-c3ccc(F)cc3)cnc2O[C@H]1CN(C)C(=O)c1ccc(F)cc1 | 16.3% (inactive)
18 | CCN1CCCC1CNc1ncnc2c1[nH]c1ccc(F)cc12 (configuration not stated) | -81.9% (active)
19 | O=C(CN1CCN(CC(=O)Nc2ccc3c(c2)OCO3)CC1)Nc1ccc(F)cc1 | -129% (active)
20 | CCOC(=O)c1cnn2c(SC)ncnc12 | 9.2% (inactive)
21 | COc1ccc(F)c(-c2nc(CN3CCC(c4ccccc4)CC3)c(C)o2)c1 | 21% (inactive)
22 | COc1ccc(OC)c(C(=O)NC2CCCc3c2cnn3-c2cc(C)cc(C)c2)c1 (configuration not stated) | -0.114% (inactive)
23 | Cc1ccc(-c2ccc(C3=CC(=O)CC(C)(C)C3=O)cc2)cc1 | -2.66% (inactive)
24 | Cc1ccc(C(=O)C(C)OC(=O)Cc2n[nH]c(=O)c3ccccc23)cc1C (configuration not stated) | 5.46% (inactive)

Row | Compound | activity change
25 | COC(=O)C[C@H]1C[C@@H]2c3cc(N(C)C)ccc3O[C@@H]2[C@H](CO)O1 | -11.4% (inactive)
26 | CCC(c1nnnn1Cc1ccco1)N(CCc1ccccc1)Cc1cc2cccc(C)c2[nH]c1=O (configuration not stated) | -261% (active)
27 | CCOC(=O)C1(CCOc2ccccc2)CCN(Cc2cc(OC)cc(OC)c2)CC1 | -109% (active)
28 | CC1(C)CN(CCc2ccccc2)C(=O)[C@H]1CC(=O)Nc1ccc(Br)cc1 | -7.47% (inactive)
29 | O=C(COC(=O)CSc1ccccc1)Nc1ccc(F)cc1F | -4.38% (inactive)
30 | Cn1c(CNC(=O)c2ccccc2F)nnc1SCc1ccc(F)cc1 | 6.63% (inactive)
31 | COCCNC(=O)c1ccc(N2CCC3(CC2)OCCO3)c([N+](=O)[O-])c1 | -4.71% (inactive)
32 | CCN(CC)C(=O)C1=C(C)N(Cc2ccc(C(C)(C)C)cc2)C(=O)C(CC(=O)NCc2cccc3ccccc23)C1 (configuration not stated) | -4.42% (inactive)
33 | COc1ccc(C(=O)Nc2sc(C)c(C)c2CN2CCOCC2)cc1 | -3.94% (inactive)
34 | O=C(c1ccc(CS(=O)Cc2ccccc2Cl)o1)N1CCN(c2ccccc2)CC1 (configuration not stated) | 7.11% (inactive)
35 | COC(=O)N(C)C[C@@H]1OCc2cnnn2CCCC(=O)N([C@@H](C)CO)C[C@@H]1C | 1.19% (inactive)
36 | Cc1cc(C)c2nc(N(CCN(C)C)C(=O)/C=C/c3cccs3)sc2c1 | -136% (active)
37 | CCOC(=O)c1ccccc1OC(=O)Oc1ccccc1C(=O)OCC | -141% (active)
38 | Cc1ccc(NC(=O)COC(=O)CN2CCSC2=O)cc1F | -2.67% (inactive)
39 | O=C(O)c1c(NC(=O)N2CCCC2)sc2c1CCCC2 | 0.0561% (inactive)
40 | Cc1ccc(S(=O)(=O)N(C)C)cc1NC(=O)/C=C/c1cccs1 | -0.908% (inactive)
41 | C[C@H]1CCC(=O)N([C@H](CSc2ccccc2)Cc2ccccc2)CC1 | 9.67% (inactive)
42 | CCOC(=O)C(C(=O)c1ccccc1)C(c1ccccc1)c1nccc2ccccc12 (configuration not stated) | 3.11% (inactive)
43 | O=C(Nc1cccn(Cc2ccccc2Cl)c1=O)NC1CCCCC1 | -11.4% (inactive)
44 | COc1cccc(OC)c1C(=O)Nc1c(C(=O)N2CCN(c3ccccn3)CC2)oc2ccccc12 | 3.21% (inactive)
45 | CCOC(=O)C1(CCOc2ccccc2)CCN(Cc2ccc(C#CCCO)cc2)CC1 | 19.1% (inactive)
46 | COc1cc(NC(=O)C2=C(C)OCCS2)c(Cl)cc1C(=O)NCCCN1CCCC(C)C1 (configuration not stated) | 15% (inactive)
47 | COc1ccc(C(CNC(=O)CSc2ccccc2)N2CCOCC2)cc1 (configuration not stated) | -6.03% (inactive)
48 | O=C(COC(=O)c1ccc(F)cc1)Nc1ccc2c(c1)OCO2 | -0.371% (inactive)

Row | Compound | activity change
49 | O=C1[C@H]2[C@@H](c3ccc(C(F)(F)F)cc3)N[C@]3(CCCN(Cc4ccc(Cl)cc4)C3=O)[C@H]2C(=O)N1Cc1ccccc1 | -9.13% (inactive)
50 | O=C(CCc1ccccc1Cl)Nc1ccc(S(=O)(=O)Nc2nccs2)cc1 | -79.2% (active)
51 | Cc1cc(C)c[n+](-c2nc3ccccc3nc2[N-]S(=O)(=O)c2cccs2)c1 | -111% (active)
52 | CC1(C)Cc2cccc(OCC(=O)Nc3nccs3)c2O1 | -0.616% (inactive)
53 | O=C(CN1CCN(C(=O)c2cccc(F)c2)CC1)Nc1ccccc1F | 4.68% (inactive)
54 | Cc1ccc(C(=O)N[C@H](C(=O)N2CCN(c3ncccn3)CC2)C(C)C)cc1 | 1.07% (inactive)
55 | O=C(NCCc1ccccc1)/C(=C\c1ccc([N+](=O)[O-])cc1)NC(=O)c1ccccc1 | 23.3% (inactive)
56 | CC(C)CC(=O)NC(=S)NCc1ccccc1 | -84.2% (active)
57 | O=C(NCc1ccco1)c1sc2cccc(F)c2c1Cl | -25.2% (inactive)
58 | COCCn1c(SCC(=O)Nc2ccc(F)cc2F)nc2c(c1=O)SCC2 | -2.69% (inactive)
59 | O=C(CCN1CCN(C/C=C/c2ccccc2)CC1)Nc1ccccc1Cl | -76.7% (active)
60 | N#CC1(Nc2ccc3c4c(cccc24)CC3)CCCCC1 | -12.6% (inactive)
61 | Cc1ccc(S(=O)(=O)N2C[C@@H](C)[C@]3(C2)[C@H](O)[C@H](OC(=O)NCc2ccccc2)C[C@H]2C(=O)N(c4ccccc4)C(=O)[C@H]23)cc1 | -2.73% (inactive)
62 | O=C1OCCC1=COCCCCOC=C1CCOC1=O | 0.218% (inactive)
63 | O=C(C1CCCO1)N1CCN(C(=O)C23CC4CC(CC(C4)C2)C3)CC1 (configuration not stated) | -8.69% (inactive)
64 | N#CCSc1ccccc1NC(=O)CN1C(=O)NC(CCc2ccccc2)C1=O (configuration not stated) | -4.38% (inactive)
65 | OCC1OC(n2cnc3c(N4CCCC4)ncnc32)C(O)C1O (configuration not stated) | -11.6% (inactive)
66 | CN(C)/C=C(/C(=O)c1ccccc1)S(=O)(=O)c1ccc(Cl)cc1 | -7.44% (inactive)
67 | CC1(C)Cc2cccc(OCC(=O)N3CCN(c4ccc([N+](=O)[O-])cc4)CC3)c2O1 | -90.2% (active)
68 | Cc1cc(NC(=O)c2ccco2)c(=O)n(Cc2c(F)cccc2Cl)c1 | -11.4% (inactive)
69 | Cc1ccc([C@H]2N[C@]3(CCCN(CC4CCCCC4)C3=O)[C@H]3C(=O)N(Cc4ccccc4)C(=O)[C@@H]23)cc1 | 2.25% (inactive)
70 | O=C(CCN1CCCCC1)Nc1ccc(F)c(F)c1 | -2.99% (inactive)
71 | Cc1c(C=O)c2ccccn2c1C(=O)c1ccncc1 | -70.5% (active)
72 | COc1cccc(CNC(=O)CCC2CCCN(Cc3ccc(OC(F)F)cc3)C2)c1 (configuration not stated) | -23.2% (inactive)
